This passage reports inhibition results from ChEMBL document CHEMBL1961873, “Compounds: GSK PKIS; Assays: Nanosyn kinase panel” (2012).

The target of assay [1] is T1, Tyrosine-protein kinase receptor TYRO3 (Homo sapiens) (UniProt Q06418).
T1 sequence (whole entry): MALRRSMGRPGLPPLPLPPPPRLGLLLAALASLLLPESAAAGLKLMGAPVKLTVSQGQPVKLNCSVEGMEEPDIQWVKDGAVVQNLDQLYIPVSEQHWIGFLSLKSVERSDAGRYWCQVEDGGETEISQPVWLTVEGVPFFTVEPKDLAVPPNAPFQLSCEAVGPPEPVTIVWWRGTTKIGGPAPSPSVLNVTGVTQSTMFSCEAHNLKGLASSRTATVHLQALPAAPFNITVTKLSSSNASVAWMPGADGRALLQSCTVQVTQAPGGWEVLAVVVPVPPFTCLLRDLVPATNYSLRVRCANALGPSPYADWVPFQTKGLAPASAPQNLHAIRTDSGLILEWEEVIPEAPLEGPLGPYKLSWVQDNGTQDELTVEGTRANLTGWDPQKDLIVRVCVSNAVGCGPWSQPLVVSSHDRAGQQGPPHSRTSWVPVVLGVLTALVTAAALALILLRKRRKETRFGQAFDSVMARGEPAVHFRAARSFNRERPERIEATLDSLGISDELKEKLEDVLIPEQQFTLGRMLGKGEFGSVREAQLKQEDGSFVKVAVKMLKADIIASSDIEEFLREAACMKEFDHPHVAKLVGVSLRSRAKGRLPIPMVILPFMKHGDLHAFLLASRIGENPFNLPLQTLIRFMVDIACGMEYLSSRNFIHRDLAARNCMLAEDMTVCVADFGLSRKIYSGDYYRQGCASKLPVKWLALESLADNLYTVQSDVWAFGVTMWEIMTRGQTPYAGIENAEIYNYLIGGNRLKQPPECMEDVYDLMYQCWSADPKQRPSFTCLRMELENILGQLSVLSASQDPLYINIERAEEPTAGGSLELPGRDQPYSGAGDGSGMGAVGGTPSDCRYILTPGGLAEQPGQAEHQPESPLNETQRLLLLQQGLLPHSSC
The following applies: at 1 µM.

Assay [2] concerns the target Tyrosine-protein kinase Yes (Homo sapiens) (UniProt P07947). The following applies: at 0.1 µM.
Assay [3] shares this target. The following applies: at 1 µM.
Assay [4] deals with T2, Tyrosine-protein kinase ZAP-70 (Homo sapiens) (UniProt P43403).
T2 sequence (whole entry): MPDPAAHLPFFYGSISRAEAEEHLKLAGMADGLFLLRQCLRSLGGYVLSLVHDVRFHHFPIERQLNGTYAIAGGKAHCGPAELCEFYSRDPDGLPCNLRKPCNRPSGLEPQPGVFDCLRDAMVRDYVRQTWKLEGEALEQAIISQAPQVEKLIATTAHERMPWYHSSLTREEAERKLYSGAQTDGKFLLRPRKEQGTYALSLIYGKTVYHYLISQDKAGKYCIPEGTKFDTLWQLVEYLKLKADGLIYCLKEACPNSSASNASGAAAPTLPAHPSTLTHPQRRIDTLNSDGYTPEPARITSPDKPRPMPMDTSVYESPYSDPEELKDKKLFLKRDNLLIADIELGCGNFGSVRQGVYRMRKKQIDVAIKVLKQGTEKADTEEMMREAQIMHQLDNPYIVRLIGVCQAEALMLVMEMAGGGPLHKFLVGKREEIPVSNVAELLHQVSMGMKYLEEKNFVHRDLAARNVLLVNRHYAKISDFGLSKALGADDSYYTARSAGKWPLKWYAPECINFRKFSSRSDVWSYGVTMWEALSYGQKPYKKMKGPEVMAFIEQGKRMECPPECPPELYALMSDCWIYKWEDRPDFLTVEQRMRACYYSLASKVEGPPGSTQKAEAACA
The following applies: at 0.1 µM.

Assay [5] addresses T2, Tyrosine-protein kinase ZAP-70 (Homo sapiens). Conditions: at 1 µM.
Assay [6] deals with Serine/threonine-protein kinase B-raf (Homo sapiens) (UniProt P15056). The following applies: at 0.1 µM.
Sequence of Serine/threonine-protein kinase B-raf (Homo sapiens) (P15056 whole entry): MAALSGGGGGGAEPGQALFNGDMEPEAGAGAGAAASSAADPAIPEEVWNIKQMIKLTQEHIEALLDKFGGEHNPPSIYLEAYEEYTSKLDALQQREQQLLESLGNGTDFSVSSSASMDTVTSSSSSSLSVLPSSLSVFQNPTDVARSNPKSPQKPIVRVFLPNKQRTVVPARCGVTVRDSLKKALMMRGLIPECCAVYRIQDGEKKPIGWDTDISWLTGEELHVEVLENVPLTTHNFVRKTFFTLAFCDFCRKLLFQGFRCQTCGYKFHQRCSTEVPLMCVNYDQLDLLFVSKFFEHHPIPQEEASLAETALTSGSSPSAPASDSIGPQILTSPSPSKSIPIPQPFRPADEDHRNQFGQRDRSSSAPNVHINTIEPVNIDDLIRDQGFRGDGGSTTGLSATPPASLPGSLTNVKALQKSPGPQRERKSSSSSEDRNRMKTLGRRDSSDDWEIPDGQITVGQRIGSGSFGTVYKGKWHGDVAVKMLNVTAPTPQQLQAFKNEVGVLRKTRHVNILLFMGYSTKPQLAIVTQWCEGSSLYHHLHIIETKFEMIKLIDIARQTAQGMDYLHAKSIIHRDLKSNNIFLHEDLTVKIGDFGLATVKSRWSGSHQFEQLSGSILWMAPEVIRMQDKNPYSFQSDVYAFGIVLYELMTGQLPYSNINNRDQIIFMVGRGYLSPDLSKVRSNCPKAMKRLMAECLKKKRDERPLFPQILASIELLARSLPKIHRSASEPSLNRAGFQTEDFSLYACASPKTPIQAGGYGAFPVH
Assay [7] shares this target. The following applies: at 1 µM.
The test system of assay [8] is Serine/threonine-protein kinase B-raf (Homo sapiens), P15056 [V600E]. Conditions: at 0.1 µM.
Sequence of Serine/threonine-protein kinase B-raf (Homo sapiens), P15056 [V600E] (P15056 whole entry V600E): as the sequence (P15056 whole entry) above, with V600E counted along it
The test system is the same in assay [9]. Conditions: at 1 µM.
The target in assay [10] is RAF proto-oncogene serine/threonine-protein kinase (Homo sapiens) (UniProt P04049). The following applies: at 0.1 µM.
Sequence of RAF proto-oncogene serine/threonine-protein kinase (Homo sapiens) (P04049 whole entry): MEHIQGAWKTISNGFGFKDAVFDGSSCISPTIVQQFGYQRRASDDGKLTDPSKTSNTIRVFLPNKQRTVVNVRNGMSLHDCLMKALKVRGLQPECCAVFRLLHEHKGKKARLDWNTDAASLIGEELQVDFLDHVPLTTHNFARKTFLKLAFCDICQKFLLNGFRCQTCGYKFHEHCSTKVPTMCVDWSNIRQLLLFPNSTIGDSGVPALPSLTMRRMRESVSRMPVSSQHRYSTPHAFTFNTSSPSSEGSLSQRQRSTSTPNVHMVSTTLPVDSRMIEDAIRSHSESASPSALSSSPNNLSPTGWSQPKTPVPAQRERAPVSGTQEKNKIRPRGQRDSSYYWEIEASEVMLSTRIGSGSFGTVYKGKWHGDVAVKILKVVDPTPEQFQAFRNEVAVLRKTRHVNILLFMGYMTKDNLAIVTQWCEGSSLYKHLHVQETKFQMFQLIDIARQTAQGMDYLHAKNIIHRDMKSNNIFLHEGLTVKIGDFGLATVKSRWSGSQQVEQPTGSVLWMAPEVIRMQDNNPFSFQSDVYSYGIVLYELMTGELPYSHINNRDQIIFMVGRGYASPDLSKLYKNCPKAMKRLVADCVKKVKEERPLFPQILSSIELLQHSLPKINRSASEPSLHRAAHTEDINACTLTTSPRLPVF
Assay [11] shares this target. The following applies: at 1 µM.
Assay [12] addresses T3, Interleukin-1 receptor-associated kinase 4 (Homo sapiens) (UniProt Q9NWZ3).
T3 sequence (whole entry): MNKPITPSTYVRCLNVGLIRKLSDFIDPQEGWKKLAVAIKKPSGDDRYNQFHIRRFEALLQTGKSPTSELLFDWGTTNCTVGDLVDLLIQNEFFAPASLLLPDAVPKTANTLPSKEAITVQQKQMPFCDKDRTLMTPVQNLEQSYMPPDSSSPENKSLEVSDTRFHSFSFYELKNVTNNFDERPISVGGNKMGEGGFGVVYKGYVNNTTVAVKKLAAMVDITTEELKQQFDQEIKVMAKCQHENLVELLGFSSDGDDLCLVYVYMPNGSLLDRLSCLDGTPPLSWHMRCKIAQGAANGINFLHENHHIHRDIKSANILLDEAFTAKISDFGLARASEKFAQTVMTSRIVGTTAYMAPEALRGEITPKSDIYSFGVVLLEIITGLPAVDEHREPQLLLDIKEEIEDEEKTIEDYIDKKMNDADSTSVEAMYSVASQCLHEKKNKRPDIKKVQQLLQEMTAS
The following applies: at 0.1 µM.

In assay [13] the target is T3, Interleukin-1 receptor-associated kinase 4 (Homo sapiens). Conditions: at 1 µM.
In assay [14] the target is Leucine-rich repeat serine/threonine-protein kinase 2 (Homo sapiens) (UniProt Q5S007). The following applies: at 0.1 µM.
Sequence of Leucine-rich repeat serine/threonine-protein kinase 2 (Homo sapiens) (Q5S007 whole entry): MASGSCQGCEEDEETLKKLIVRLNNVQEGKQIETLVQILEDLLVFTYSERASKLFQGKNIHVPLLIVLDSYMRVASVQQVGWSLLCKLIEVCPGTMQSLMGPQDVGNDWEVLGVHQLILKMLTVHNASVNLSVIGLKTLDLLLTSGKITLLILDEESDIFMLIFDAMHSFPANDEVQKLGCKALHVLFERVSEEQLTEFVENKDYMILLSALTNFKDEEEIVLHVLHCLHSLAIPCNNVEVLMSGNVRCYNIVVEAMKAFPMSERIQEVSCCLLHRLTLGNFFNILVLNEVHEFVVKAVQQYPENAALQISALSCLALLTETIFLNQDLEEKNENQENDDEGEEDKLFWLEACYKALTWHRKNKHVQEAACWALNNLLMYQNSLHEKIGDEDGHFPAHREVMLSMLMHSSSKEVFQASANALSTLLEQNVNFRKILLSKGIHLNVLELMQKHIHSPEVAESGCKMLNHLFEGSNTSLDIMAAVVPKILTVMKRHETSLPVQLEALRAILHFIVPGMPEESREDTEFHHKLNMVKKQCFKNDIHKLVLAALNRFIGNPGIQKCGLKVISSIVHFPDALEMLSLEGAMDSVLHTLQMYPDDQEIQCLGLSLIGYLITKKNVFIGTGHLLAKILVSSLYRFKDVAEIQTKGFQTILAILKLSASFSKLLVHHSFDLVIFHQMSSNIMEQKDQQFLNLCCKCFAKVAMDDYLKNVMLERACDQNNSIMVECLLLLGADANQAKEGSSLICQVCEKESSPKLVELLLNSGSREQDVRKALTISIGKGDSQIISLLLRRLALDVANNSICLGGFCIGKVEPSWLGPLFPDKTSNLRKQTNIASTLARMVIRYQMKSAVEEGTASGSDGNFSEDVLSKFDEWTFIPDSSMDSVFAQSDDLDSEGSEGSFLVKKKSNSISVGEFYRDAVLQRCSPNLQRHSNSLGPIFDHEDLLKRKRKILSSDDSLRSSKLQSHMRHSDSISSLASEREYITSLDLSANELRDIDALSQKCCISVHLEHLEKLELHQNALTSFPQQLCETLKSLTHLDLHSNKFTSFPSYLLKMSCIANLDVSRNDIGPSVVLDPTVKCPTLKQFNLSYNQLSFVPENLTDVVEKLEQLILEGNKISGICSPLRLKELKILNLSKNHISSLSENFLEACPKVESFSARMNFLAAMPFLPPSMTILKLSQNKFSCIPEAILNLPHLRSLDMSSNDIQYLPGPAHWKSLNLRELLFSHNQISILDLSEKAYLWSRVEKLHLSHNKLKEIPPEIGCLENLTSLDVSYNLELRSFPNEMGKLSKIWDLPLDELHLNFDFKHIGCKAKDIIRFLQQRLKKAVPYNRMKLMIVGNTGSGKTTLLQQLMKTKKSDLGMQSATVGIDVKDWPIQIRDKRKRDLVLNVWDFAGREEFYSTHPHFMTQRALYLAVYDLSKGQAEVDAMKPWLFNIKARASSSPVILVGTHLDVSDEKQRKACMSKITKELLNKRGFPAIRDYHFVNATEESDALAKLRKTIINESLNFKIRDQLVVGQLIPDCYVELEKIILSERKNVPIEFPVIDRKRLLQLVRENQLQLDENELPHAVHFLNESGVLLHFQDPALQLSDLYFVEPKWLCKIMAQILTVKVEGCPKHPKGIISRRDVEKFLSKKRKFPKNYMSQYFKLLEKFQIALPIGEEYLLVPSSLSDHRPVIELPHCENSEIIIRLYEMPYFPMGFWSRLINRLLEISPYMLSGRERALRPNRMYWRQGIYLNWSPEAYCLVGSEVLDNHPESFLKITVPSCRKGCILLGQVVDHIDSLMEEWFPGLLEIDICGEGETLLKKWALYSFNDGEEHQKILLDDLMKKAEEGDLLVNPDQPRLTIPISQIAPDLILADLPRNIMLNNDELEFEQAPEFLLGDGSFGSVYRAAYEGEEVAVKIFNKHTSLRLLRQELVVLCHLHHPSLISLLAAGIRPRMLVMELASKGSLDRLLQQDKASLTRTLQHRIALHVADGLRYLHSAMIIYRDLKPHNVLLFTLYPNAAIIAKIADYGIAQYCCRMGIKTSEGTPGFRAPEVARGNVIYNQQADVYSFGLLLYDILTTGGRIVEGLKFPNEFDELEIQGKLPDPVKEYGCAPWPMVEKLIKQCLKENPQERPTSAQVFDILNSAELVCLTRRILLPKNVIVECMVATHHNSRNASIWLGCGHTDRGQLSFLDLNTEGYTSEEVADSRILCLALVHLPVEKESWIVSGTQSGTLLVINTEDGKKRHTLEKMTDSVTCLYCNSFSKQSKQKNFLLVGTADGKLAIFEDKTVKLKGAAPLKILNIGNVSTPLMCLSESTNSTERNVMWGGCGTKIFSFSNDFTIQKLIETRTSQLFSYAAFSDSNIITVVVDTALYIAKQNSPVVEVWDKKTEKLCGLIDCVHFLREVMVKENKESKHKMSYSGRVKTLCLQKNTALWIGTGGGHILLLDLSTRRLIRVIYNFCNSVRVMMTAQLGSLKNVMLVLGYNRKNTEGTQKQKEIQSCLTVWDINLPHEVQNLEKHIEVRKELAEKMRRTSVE
Assay [15] has the same target. The following applies: at 1 µM.
Assay [16] deals with Leucine-rich repeat serine/threonine-protein kinase 2 (Homo sapiens), Q5S007 [G2019S]. The following applies: at 0.1 µM.
Sequence of Leucine-rich repeat serine/threonine-protein kinase 2 (Homo sapiens), Q5S007 [G2019S] (Q5S007 whole entry G2019S): as the sequence (Q5S007 whole entry) above, with G2019S counted along it
For assay [17] the test system is unchanged. Conditions: at 1 µM.

The term inhibition denotes the change of the read-out against control, counted positive when it falls.

Sequence of Tyrosine-protein kinase Yes (Homo sapiens) (P07947 2-543 limits assumed): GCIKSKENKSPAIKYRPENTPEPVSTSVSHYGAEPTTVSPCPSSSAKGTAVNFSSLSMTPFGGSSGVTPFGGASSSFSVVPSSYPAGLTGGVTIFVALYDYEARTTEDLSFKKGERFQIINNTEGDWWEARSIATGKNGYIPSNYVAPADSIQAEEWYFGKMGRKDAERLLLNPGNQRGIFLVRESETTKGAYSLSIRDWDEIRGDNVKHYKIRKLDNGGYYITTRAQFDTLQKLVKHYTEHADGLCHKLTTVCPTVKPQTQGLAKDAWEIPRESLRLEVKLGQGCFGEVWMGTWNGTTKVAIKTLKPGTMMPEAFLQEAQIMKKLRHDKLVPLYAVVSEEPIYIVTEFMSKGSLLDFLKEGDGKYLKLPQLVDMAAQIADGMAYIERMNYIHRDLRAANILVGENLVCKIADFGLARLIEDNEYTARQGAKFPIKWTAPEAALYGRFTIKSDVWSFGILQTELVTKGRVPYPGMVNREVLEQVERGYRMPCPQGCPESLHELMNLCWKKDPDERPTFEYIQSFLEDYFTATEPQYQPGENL

As to `Nc1ncnc2occ(-c3ccc(NC(=O)Nc4cccc(C(F)(F)F)c4)cc3)c12`, the inhibition was 32.2% in assay [1]; 7.17% in [2]; 45.7% in assay [3]; 1.4% in assay [4]; 1.43% in [5]; 7.07% in [6]. Moreover, the inhibition in assay [7] was 13.3%; in assay [8] it was 5.78%; in assay [9], 13.5%; in [10] it was 0.71%; in assay [11], -2.58%; in assay [12], 2.03%. Besides, the inhibition turned out to be 2.34% in assay [13]; 17.1% in assay [14]; 57.9% in assay [15]; 13.1% in assay [16]; 42.8% in assay [17].
With `CN1CCC(C(=O)Nc2n[nH]c3nnc(-c4ccccc4)cc23)CC1`, the inhibition is 5.28% in assay [1]; 3.36% in assay [2]; 3.47% in assay [3]; 4.09% in [4]; 5.43% in assay [5]; 7.26% in assay [6]. Moreover, the inhibition in assay [7] was determined as 7.83%; in assay [8], 8.27%; in assay [9], 7.58%; in assay [10], 16.6%; in [11], 8.96%; in assay [12], 1.96%. Besides, the inhibition in assay [13] was found to be 2.54%; in [14] it was 1.09%; in assay [15] it was 3.72%; in [16] it was 3.14%; in assay [17] it was 6.96%.
For `CNC(=O)c1cncc(/C=C/c2c(Cl)cccc2Cl)c1`, the inhibition in [1] was found to be 4.06%; in [2], 3.3%; in [3], 17.2%; in assay [4], 0.11%; in assay [5], 1.58%; in assay [6] it was 6.39%. Moreover, the inhibition amounted to 10.5% in assay [7]; 3.03% in assay [8]; 4.23% in assay [9]; 5.08% in assay [10]; 0.92% in assay [11]; 1.25% in assay [12]. Also, the inhibition in assay [13] turned out to be 2.37%; in [14] it was 0.98%; in assay [15], 7.19%; in assay [16] it was 5.24%; in assay [17], 14.7%.
For the molecule `NC(=O)c1cccc(Nc2nccc(Nc3cccc4[nH]ncc34)n2)c1`, the inhibition was 54.4% in assay [1]; 32% in [2]; 82.5% in [3]; -2.28% in [4]; 4.64% in assay [5]; -3.03% in [6]. For the same molecule, the inhibition is 4.38% in assay [7]; -3.72% in [8]; 3.75% in assay [9]; -3.86% in assay [10]; -3.49% in assay [11]; -3.26% in [12]. The inhibition in assay [13] is 3.19%; in assay [14], 0.85%; in [15], 8.7%; in assay [16], 4.42%; in assay [17], 30.9%.
Take `COc1ccccc1Nc1ncc(-c2ccccc2)o1`: the inhibition turned out to be 2.12% in [1]; 2.01% in [2]; 6.48% in [3]; 0.73% in [4]; 4.36% in assay [5]; 6.58% in [6]. The inhibition in assay [7] was 7.19%; in [8], 4.73%; in [9], 3.58%; in assay [10], 3.32%; in assay [11], 1.9%; in assay [12], 2.31%. For the same molecule, the inhibition worked out at 2.99% in assay [13]; 4.53% in assay [14]; 8.57% in assay [15]; 6.36% in assay [16]; 11.3% in [17].
In the case of `CCn1c(-c2nonc2N)nc2cnc(Oc3cccc(NC(=O)c4ccc(OCCN5CCOCC5)cc4)c3)cc21`, the inhibition in assay [1] is 2.81%; in assay [2], 3.49%; in assay [3], 4.67%; in assay [4], -1.7%; in assay [5], -1.56%; in assay [6], 4.86%. Also, the inhibition in assay [7] is 6.86%; in assay [8], 5.41%; in [9], 5.71%; in assay [10], -0.87%; in [11], 6.03%; in assay [12] it was 3.17%. Also, the inhibition was 1.66% in assay [13]; 0.83% in assay [14]; 9.41% in assay [15]; 4.44% in assay [16]; 29.3% in assay [17].
Turning to `NS(=O)(=O)c1cccc(-c2ccc3c(NC(=O)C4CC4)n[nH]c3c2)c1`, the inhibition was 15.4% in assay [1]; -2.48% in [2]; 6.25% in [3]; -1.92% in assay [4]; -0.84% in assay [5]; -1.67% in assay [6]. The inhibition in assay [7] is -2.14%; in assay [8], -2.01%; in assay [9] it was -2.08%; in assay [10], -7.61%; in assay [11], -2.5%; in [12], 1.83%. In addition, the inhibition in [13] is -0.64%; in [14], -2.61%; in [15] it was 1.25%; in assay [16], 1.47%; in [17], 1.75%.
